Screens (PubChem)
Hits are enriched below; roughly 7.9% of the tested compounds scored in any of these assays.
FMDV antiviral: blocks foot and mouth disease virus. Potency, µM (titrated, usually from 57.9 µM), for inactives: top-dose activity change, negative = inhibition, hits mostly inhibitors. actives 1.2% (n = 410,000). FMDV antiviral cell-based qHTS; calls by dose curve; tested in HEK293T cells; further: read-out not given here; potency means the concentration at half of the fitted maximal effect; nearly all actives have a fitted effect of over 45% in size
HCV inhibitor: blocks hepatitis C virus. Huh7.5.1 HCVcc-Cre infection, luciferase reporter, 44 h. Potency, µM (series often up to 41.8 µM), inactives show at the highest dose activity change, negative = inhibition, usual class: inhibitors. actives 3.4% (n = 340,000). AID 651820; active means well fitted inhibition curve with a large enough effect; inconclusive means small, poorly fitted or top-dose-only effect, or another doubt; inactive means no such curve, though single readings can be large or run the other way; further: potency means the concentration at half of the fitted maximal effect
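1,000 cells/well; 4 h culture; + compound; + HCVcc-Cre (~0.5 moi); 44 h; luciferase substrate, RT 15 min; read 15 sec.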
LASV entry inh: inhibitors of Lassa virus binding or cell entry; Potency, µM (highest dose often 37.9 µM), for the others: top-dose activity change, negative = inhibition, hits mostly inhibitors; actives 1.2% (n = 300,000); Lassa virus pseudotype entry inhibition, cell reporter; calls by dose curve; tested in HEK293 cells; further: potency means the concentration at half of the fitted maximal effect; nearly all actives have a fitted effect of over 50% in size
HCMV inh: blocks human cytomegalovirus replication. AID 1259415. actives 4.5% (n = 410,000). HFF cells, HCMV-luciferase reporter, 72 h; active compounds read low. activity change, negative = inhibition, % at 57.5 µM; in the data active means activity change below about -60%; inconclusive means no clear call, values can overlap the other calls; inactive means above about -39%
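Steps: HFFs plated, 16 h 37C; compounds added; HCMV-luciferase added to MOI 1 PFU/cell; 72 h 37C; OneGlo reagent, 5 min room temperature; luminescence read, normalized to controls.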
MARV entry inh: blocks Marburg virus binding to or entry into cells; Marburg virus pseudotyped entry inhibition, cell reporter; Potency, µM (top dose mostly 37.8 µM), for the others: top-dose activity change, negative = inhibition, most hits filed as inhibitors; actives 1.8% (n = 300,000); calls by dose curve; tested in HEK293 cells; further: potency means the concentration at half of the fitted maximal effect
Numbers without * were called inactive; ? = inconclusive; . = not tested or not shown; ! = a repeat was not active; [ ] = dose if it differs, or a comment. On the % scale 0 is the no-effect control and ±100 the full control effect.

SMILES | FMDV antiviral | HCV inhibitor | LASV entry inh | HCMV inh | MARV entry inh
CCOc1cc(CNc2ccc3c(c2)OCCO3)cc(Br)c1OC | 25.1µM* | 0.794µM* | ? | -86.5* | ?
COc1ccc(CS(=O)(=O)CC2(O)CCN(C(=O)c3cccc(C(F)(F)F)c3)CC2)cc1 | 20.3% | -2.7% | -8.3% | 30.5 | -2.7%[46.1 µM]
Cc1cc(/C=C2\SC(=S)N(C)C2=O)c(C)n1-c1ccc(O)cc1 | 0.891µM* | 11.2µM* | . | -96.9* | .
Cc1ccc2c(c1)c1c(n2C)-c2[nH]ncc2CC1 | 33.0% | 10µM* | ? | -2.8 | 27.2%
CC(C)(C)c1ccc(C(=O)Nc2onc3c2CCCC3)cc1 | -72.8% | . | ? | -74.7* | ?
CCOc1ccc(-c2onc(C(F)(F)F)c2-c2cscn2)c(O)c1 | ? | 10µM* | -3.4% | -31.6 | 2.2%
Cc1ccc(S(=O)(=O)CCC(=O)Nc2nc(C(C)(C)C)cs2)cc1 | -26.0% | -20.6% | . | -19.5 | .
CC(C)(C)C(=O)N1CCN(c2ccc(NC(=O)c3ccc([N+](=O)[O-])o3)cc2)CC1 | -8.4% | ? | ? | -98.5* | ?
CC(C)(C)c1cc(N2CCOCC2)n2ncc(-c3ccccc3)c2n1 | -10.4% | ? | . | 5.7 | .
Cc1cccc2cc(CN(C(=S)NCC(C)C)C3CCCC3)c(=O)[nH]c12 | -9.1% | 7.8% | -16.8% | -18.8 | ?
COc1cc(NC(=O)c2c(OC)cccc2OC)ccc1NC(=O)c1cc2ccccc2o1 | 22.6% | 25.1µM* | -19.7%[46.1 µM] | 44.8 | ?
O=C(NC1CCCc2c1cnn2-c1ccc(F)cc1F)c1ccccn1 (stereo not drawn) | -27.9% | -18.1% | -12.4%[46.1 µM] | -39.4 | ?
CCCCc1ccc(S(=O)(=O)N[C@H]2CC[C@@]34CCCN3C(=O)CCC[C@H]4[C@H]2Cc2ccccc2)cc1 | . | . | . | -30.5 | .
O=C(Cc1ccccc1)NCCc1csc2nc(-c3ccc(Cl)cc3)nn12 | ? | . | -6.2%[46.1 µM] | -11.7 | .
O=C(C=Cc1cccc([N+](=O)[O-])c1)c1ccccc1 | . | . | ? | . | -27.2%[14.2 µM]
CN=c1scc(-c2ccc([N+](=O)[O-])cc2)n1/N=C/c1ccco1 | 47.4% | 11.6% | -3.2% | -87.4* | 3.5%[46.1 µM]
CCOc1cc(/C=C2/NC(=O)N(CC(=O)Nc3cccc(C)c3)C2=O)ccc1OC | -22.6% | -12.5% | ? | ? | ?
NC(N)=N/N=C/c1ccc(N(c2ccccc2)c2ccccc2)cc1 | 31.6µM* | ? | . | -97.5* | .
Cc1ccc(-c2cc(C(=O)N/N=C/c3ccc([N+](=O)[O-])o3)c3ccccc3n2)o1 | -16.6% | 11.2µM* | ? | -21.1 | ?
FC(F)(F)c1cccc(NC(=S)NCc2ccc(Cl)cc2)c1 | -27.2% | ? | -16.5% | -90.2* | ?
Cc1ccc2nc3c(cc2c1)CN(Cc1ccco1)C(=NCC1CCCO1)S3 (stereo not drawn) | -11.4% | -11.4% | ? | -70.1* | -11.6%[46.1 µM]
CCOc1c(Br)cc(CNc2ccc3c(c2)OCCO3)cc1OC | 25.1µM* | ? | -7.0% | -81.6* | ?
CCOC(=O)C1=C(C)N=C2SC=C(C)N2C1c1ccc(OC)cc1 (stereo not drawn) | -4.9% | ? | ? | 0.9 | 5.01µM*
CCOC(=O)C(O)(c1ccc(N=c2ccccn2C)cc1)C(F)(F)F (stereo not drawn) | -9.4% | -6.7% | 5.6% | 28.6 | -0.2%
O=C(CSc1nc(=O)n2ccccc2n1)NC1CCCCC1 | 6.5% | -8.7% | 4.8% | -32.3 | 4.6%
SMILES | FMDV antiviral | HCV inhibitor | LASV entry inh | HCMV inh | MARV entry inh
Cc1cc(-c2ccc(C)c(S(=O)(=O)NCC3CCN(Cc4cccc(F)c4)CC3)c2)on1 | 16.7% | ? | . | 0.0 | .
c1coc(C2=NC(c3ccco3)C(c3ccco3)N2)c1 (stereo not drawn) | 12.5% | 3.8% | 17.9%[46.1 µM] | . | 3.2%[46.1 µM]
COc1ccc(C)cc1NC(=O)CSc1nnc(-c2ccco2)n1N | 13.5% | 12.8% | 14.3% | 17.3 | 1.0%
COc1ccc(CC(=O)Nc2nc(-c3ccncc3)cs2)cc1 | -6.8% | ? | ? | -82.2* | ?
CCOc1ccc(OCC)c(S(=O)(=O)NCc2ccccc2)c1 | 26.8% | 0.8% | -16.8%[46.1 µM] | 38.8 | -23.5%[46.1 µM]
O=C(CSc1nnc(-c2ccc(F)cc2)o1)Nc1ccc(S(=O)(=O)N2CCCC2)cc1 | -13.5% | -29.4% | 1.9% | 57.2 | -7.4%
O=c1cc(CCl)nc(Cc2c(Cl)cccc2Cl)[nH]1 | ? | ? | ? | -92.8* | ?
Cc1ccc(NC(=O)C2CCCN(c3cnccn3)C2)cc1Cl (stereo not drawn) | -11.5% | . | -5.2%[46.1 µM] | -16.7 | 17.9%[46.1 µM]
COc1ccc2cc(-c3[nH]ncc3CN3CCCC3c3nonc3C)ccc2c1 (stereo not drawn) | -22.0% | ? | . | 0.0 | .
Cc1noc(C)c1C(=O)Nc1nc(-c2ccc([N+](=O)[O-])cc2)cs1 | ? | ? | -3.5% | -61.7* | -8.6%
CCc1ccc(C(O)c2ncc(-c3ccccc3Cl)[nH]2)cc1 (stereo not drawn) | 62.6% | . | . | -95.9* | .
Cc1cc(NC(=O)CCC(=O)N(c2ccccc2)C(C(=O)NC2CCCCC2)c2cccs2)no1 (stereo not drawn) | -1.2% | 1.5% | -12.7% | -64.6* | ?
CCc1nnc(NC(=O)CN2CCC(O)(c3ccccc3OC)CC2)s1 | . | 11.5% | 16.0% | -3.8 | 0.7%
Cc1noc(C)c1CSCC(=O)N(C)CC(=O)Nc1ccccc1C(F)(F)F | -19.8% | 4.2% | . | 9.8 | .
COc1cccc(-c2nc(NC3CCCC3)c3ccccc3n2)c1O | 28.2µM* | 2.82µM* | . | . | .
COc1ccc(C(=O)NCCS(=O)(=O)NCc2ccco2)cc1 | -9.5% | -13.7% | 0.0% | 7.6 | 6.5%
O=C1N/C(=N\c2ccccn2)SC1Cc1ccccc1Cl (stereo not drawn) | 13.4% | -6.7% | . | -11.7 | .
Cc1cc(C(=O)N/N=C/c2c(C)[nH]n(-c3ccccc3)c2=O)n[nH]1 | -14.0% | -2.6% | -4.6%[46.1 µM] | 5.1 | ?
Cc1ccc(-c2csc3nc[nH]c(=S)c23)cc1 | -28.5% | -17.9% | -1.9% | ? | -29.0%
CC(=O)Nc1ccc(S(=O)(=O)Nc2ccc3nc(C)sc3c2)cc1 | -11.3% | ? | ? | -75.5* | ?
COC(=O)c1ccccc1NC(=O)Cn1ncc2c(C)n(Cc3ccc(F)cc3)c(C)c2c1=O | ? | . | -18.3%[46.1 µM] | -9.0 | -5.1%[46.1 µM]
CC(C)(C)CC(C)(C)NC(=O)/C=C/C(=O)O | -4.1% | 7.0% | 2.9% | 17.5 | -0.7%
COc1ccc2c(c1)[C@H]1[C@H](CO2)[C@H](c2ccccc2)[C@]2(C)C(=O)Nc3cc(OC)c(OC)cc3C(=O)N12 | -29.5% | 10µM* | . | ? | .
O=C(NCCCc1ccccc1)c1ccc(CS(=O)Cc2ccc(Cl)cc2)o1 (stereo not drawn) | -12.6% | ? | . | -17.9 | .
COc1ccc(NS(=O)(=O)c2ccc(C)c(C(=O)NNC(=O)c3ccccc3O)c2)cc1 | -6.8% | ? | ? | -6.9 | -24.5%
CCc1nc(-c2ccc(OC)c(OC)c2)cc2cc(OC)c(OC)cc12 | -22.3% | 3.16µM* | -0.3% | 1.1 | -2.9%
